Screening results (PubChem BioAssay)
Most compounds without a hit are left out; they make up all but 12% or so of the library.
HP1b binding inh – blocks HP1-beta chromodomain binding to methylated histone tails. 0.56% of 390,000 active. AID 540317. AlphaScreen HP1-beta / biotin-H3K9me3 peptide binding. P83916. Potency, µM (series often up to 114 µM), actives largely listed as inhibitors; note: nearly all actives have a fitted effect of over 70% in size
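AlphaScreen: HP1-beta (50 nM) preformed 30 min with biotin-H3(1-18)K9me3 peptide (50 nM) in PBS pH 7.4, 0.01% Tween-20. Compound added for 30 min at RT, then streptavidin donor/nickel chelate acceptor beads (10 ug/mL) for 30 min.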
G9a block – G9a (human) methyltransferase inhibition; Q96KQ7; AID 504332; Potency, µM (top dose mostly 102 µM), actives largely listed as inhibitors; 8.8% of 350,000 active; G9a H3K9 monomethylation, AlphaScreen, 2 h; note: nearly all actives have a fitted effect of over 75% in size
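Methyltransferase reactions run at room temperature for 2 h (20 nM enzyme, 500 nM biotin-H3K9 peptide, 20 uM SAM) after a 15 min compound preincubation; product detected by AlphaScreen beads and anti-H3K9me1 antibody.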
BAZ2B inh – blocks human BAZ2B. Q9UIF8. AlphaScreen BAZ2B-H3K14Ac peptide displacement. Potency, µM (titrated, usually from 114 µM), hits mostly inhibitors. 4.4% of 360,000 active. AID 504333; note: nearly all actives have a fitted effect of over 60% in size
Target sequence (Q9UIF8 whole entry, looked up): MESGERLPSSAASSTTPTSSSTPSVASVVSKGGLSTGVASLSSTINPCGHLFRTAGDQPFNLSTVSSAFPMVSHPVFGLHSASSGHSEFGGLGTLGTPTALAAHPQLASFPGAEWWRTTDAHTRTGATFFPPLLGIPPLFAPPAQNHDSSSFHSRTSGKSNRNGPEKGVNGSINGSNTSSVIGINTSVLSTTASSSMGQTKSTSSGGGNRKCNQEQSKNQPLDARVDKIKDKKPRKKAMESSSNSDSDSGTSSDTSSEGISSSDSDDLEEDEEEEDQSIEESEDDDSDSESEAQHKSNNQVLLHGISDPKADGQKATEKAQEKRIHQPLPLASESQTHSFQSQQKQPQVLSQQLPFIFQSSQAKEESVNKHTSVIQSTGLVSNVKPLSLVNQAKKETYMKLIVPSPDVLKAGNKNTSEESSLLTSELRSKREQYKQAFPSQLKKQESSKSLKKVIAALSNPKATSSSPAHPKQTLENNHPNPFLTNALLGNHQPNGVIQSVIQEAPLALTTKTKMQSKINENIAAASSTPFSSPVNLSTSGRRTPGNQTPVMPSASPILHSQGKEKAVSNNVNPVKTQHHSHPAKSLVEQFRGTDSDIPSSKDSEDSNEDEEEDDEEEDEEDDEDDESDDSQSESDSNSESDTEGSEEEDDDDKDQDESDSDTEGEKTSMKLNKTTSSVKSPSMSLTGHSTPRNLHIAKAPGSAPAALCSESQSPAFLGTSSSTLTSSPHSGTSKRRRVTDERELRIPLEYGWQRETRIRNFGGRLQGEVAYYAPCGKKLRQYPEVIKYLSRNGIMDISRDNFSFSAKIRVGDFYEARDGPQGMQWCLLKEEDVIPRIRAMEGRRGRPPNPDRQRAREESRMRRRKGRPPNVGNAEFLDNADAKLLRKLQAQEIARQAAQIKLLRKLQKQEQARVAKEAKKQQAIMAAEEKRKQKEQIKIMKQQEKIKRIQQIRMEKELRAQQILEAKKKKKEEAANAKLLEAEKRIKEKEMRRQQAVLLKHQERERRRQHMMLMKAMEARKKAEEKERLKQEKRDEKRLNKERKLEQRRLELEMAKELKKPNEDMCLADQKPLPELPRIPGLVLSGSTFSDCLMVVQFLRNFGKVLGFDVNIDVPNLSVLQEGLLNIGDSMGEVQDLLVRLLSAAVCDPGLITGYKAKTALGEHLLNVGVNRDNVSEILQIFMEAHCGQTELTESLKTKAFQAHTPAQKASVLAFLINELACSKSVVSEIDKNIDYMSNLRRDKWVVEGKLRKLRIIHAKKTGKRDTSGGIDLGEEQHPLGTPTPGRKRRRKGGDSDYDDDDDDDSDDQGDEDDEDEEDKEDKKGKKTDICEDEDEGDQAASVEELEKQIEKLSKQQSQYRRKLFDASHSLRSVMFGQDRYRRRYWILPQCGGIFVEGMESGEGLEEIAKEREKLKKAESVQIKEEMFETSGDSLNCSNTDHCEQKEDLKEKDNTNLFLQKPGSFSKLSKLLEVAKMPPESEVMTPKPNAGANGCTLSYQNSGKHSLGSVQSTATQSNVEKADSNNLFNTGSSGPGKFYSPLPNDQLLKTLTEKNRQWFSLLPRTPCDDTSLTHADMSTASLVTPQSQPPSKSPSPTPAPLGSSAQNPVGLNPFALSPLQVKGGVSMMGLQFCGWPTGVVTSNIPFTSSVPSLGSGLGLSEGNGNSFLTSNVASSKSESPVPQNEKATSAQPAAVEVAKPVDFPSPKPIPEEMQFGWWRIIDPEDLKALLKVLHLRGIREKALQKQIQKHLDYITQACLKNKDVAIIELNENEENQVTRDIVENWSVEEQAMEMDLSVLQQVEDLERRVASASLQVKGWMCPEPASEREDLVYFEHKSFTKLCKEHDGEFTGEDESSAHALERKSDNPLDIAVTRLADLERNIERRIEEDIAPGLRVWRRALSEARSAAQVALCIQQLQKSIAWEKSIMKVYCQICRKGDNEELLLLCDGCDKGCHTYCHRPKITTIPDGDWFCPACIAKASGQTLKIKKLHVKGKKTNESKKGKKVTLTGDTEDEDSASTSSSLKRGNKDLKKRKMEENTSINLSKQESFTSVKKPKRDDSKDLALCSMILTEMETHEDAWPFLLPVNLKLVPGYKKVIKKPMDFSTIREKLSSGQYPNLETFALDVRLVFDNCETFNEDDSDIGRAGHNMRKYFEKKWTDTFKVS
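In this displacement format the biotinylated H3(5-23) peptide acetylated at Lys14 serves as ligand at 50 nM, with BAZ2B at 50 nM in PBS pH 7.4 containing 0.01% Tween-20. Donor and acceptor beads are 10 ug/mL final.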
JMJD2A Tudor inh – inhibitors of human JMJD2A Tudor domain | AlphaScreen JMJD2A-Tudor / H3K4me3 peptide binding | Potency, µM (series often up to 114 µM), usual class: inhibitors | 4.4% of 390,000 active; note: nearly all actives have a fitted effect of over 50% in size
PI5P4Ka inh – blocks human PI5P4K alpha kinase activity | PI5P4Kalpha enzyme, ADP-Glo luminescence, 60 min; hits give low values | max response, % | 1.2% of 330,000 active; active = max response of -50% or lower; inconclusive = between -30% and -50%; inactive = -30% or higher; note: value at the top dose of about 77 µM
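Reactions run in 0.038 M HEPES pH 7.4, 0.28 mM EGTA, 0.1% CHAPS and 5% DMSO, with PI5P4Kalpha, substrate, compound and 5 microM ATP final, one hour at room temperature. Readout is ADP-Glo luminescence.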
PLK1 PBD block – inhibitors of human PLK1 polo-box domain binding | P53350 | Plk1 PBD binding of FITC phosphopeptide, fluorescence polarization | 2.8% of 360,000 active | Potency, µM, hits mostly inhibitors; note: series mostly up to about 57 µM; nearly all actives have a fitted effect of over 65% in size
Hits are given with their value; – = inactive; ? = inconclusive; · = not tested or not shown; [ ] = dose if it differs, or a comment. Unless noted, calls come from the whole dose curve; as a rule, active = well fitted curve in the direction sought with a large enough effect; inconclusive = small, poorly fitted or top-dose-only effect, or another doubt; inactive = no such curve, though single readings can be large; an effect the other way counts as inactive or inconclusive.

SMILES	HP1b binding inh	G9a block	BAZ2B inh	JMJD2A Tudor inh	PI5P4Ka inh	PLK1 PBD block
O=C1NCCN1Cc1ccccc1F	–	44.7µM	–	–	·	–
COc1ccc(S(=O)(=O)N(CCc2ccccc2)CC(=O)Nc2cc(C)cc(C)c2)cc1OC	–	–	–	–	·	·
CCOC(=O)CC(NS(=O)(=O)c1ccc(OC)c(OC)c1)c1cccc([N+](=O)[O-])c1 (stereo not drawn)	–	?	–	–	–	–
c1ccc(CNc2nc3ccccc3n3cnnc23)nc1	–	45µM	–	–	–	–
O=C(O)CCCNc1cc(N2CCC3(CC2)OCCO3)c2noc3c2c1C(=O)c1ccccc1-3	·	?	14µM	·	·	·
CC#CCCC(=O)N1C=Cc2ccccc2C1C#N (stereo not drawn)	?	–	–	–[11.4 µM]	–	12µM
Cc1cccc(C(=O)NC(=O)Nc2ccc(-c3cc(C(F)(F)F)nn3-c3ccccc3)cc2)c1	–	–	–	–	·	·
NC(N)=N/N=C/c1cccc([N+](=O)[O-])c1O	–	?	?	–	–	–
COc1cc(C2SCC(=O)N2Cc2ccccc2)ccc1O (stereo not drawn)	–	–	–	–	–	–
CN(CC(=O)Nc1cccc(F)c1)C(=O)c1ccc(N2CCCC2)c([N+](=O)[O-])c1	–	50µM	?	?	–	–
CCOc1ccc(CCNC(=O)CCCc2nnc3n(CCCOC)c(=O)c4sccc4n23)cc1	–	–	–	–	·	·
Cc1cc(-c2nc(C)c(C(=O)NNS(=O)(=O)c3ccc(Cl)cc3Cl)s2)no1	–	40µM	–	?	–	–
Cc1cc(S(=O)(=O)Nc2ccc(-c3ccc(N4CCCCCC4)nn3)cc2)c(C)cc1Cl	–	–	?	–	·	·
CC(C)c1ccc(NC(=O)[C@H](NC(=O)[C@@H]2Cc3ccccc3CN2)c2ccccc2)cc1	–	44.7µM	–	–	–	–
COc1ccc(-c2nn(-c3ccccc3)cc2C(=O)Nc2cccc(C(=O)O)c2)cc1[N+](=O)[O-]	–	·	39.8µM	50.1µM	?	–
Cc1ccc(CCNC(=O)CN(c2ccc(C(C)C)cc2)S(=O)(=O)c2c(C)nn(C)c2C)cc1	–	–	–	–	·	·
CN(C)c1ccc(NC(=O)CCn2c(=S)oc3ccccc32)cc1	–	?	25µM	?	–	–
COc1ccc(C(=O)NCC(=O)OCC(=O)N(C)c2ccccc2)cc1	–	–[12.7 µM]	–	–	–	–
O=C(CCc1ccccc1)Nc1nc2nc(-c3ccccc3)cc(=O)n2[nH]1	–	?	–	–	–	–
CCSc1nnc(SCC(=O)Nc2cc(C)on2)s1	–	·	·	–	?	–
CS(=O)(=O)c1nsc2nc(=O)c(/C=C3\C=Nc4ccccc43)c(N)n12	–	?	–	–	-72	–
CCNC(=S)NNC(=S)NCc1ccccc1	–	10µM	–	1.26µM	–	–
COc1cc([C@H]2c3cc4c(cc3[C@@H](O[C@H]3O[C@H]5CO[C@@H](C)O[C@H]5[C@@H](O)[C@@H]3O)[C@@H]3COC(=O)[C@H]23)OCO4)cc(OC)c1O	·	–[12.7 µM]	·	·	·	·
CCOC(=O)c1sc2ccccc2c1S(=O)(=O)N1CCN(c2cccc(C)c2C)CC1	–	–	–	–	·	·
Cn1c(CNc2cccc(C(F)(F)F)c2)n[nH]c1=S	?	–[0.501 µM]	–	?	–	27µM
SMILES	HP1b binding inh	G9a block	BAZ2B inh	JMJD2A Tudor inh	PI5P4Ka inh	PLK1 PBD block
Cn1cccc1C(=O)N1CCC[C@@]2(CCN(c3cccc(-c4ccccc4)c3)C2)C1	·	–[12.7 µM]	·	·	·	·
COc1ccc(S(=O)(=O)Nc2ccc3c(c2)C(=O)N([C@H](C)CO)C[C@H](C)[C@@H](CN(C)S(=O)(=O)c2c(C)noc2C)O3)cc1	–	·	·	–	–	–
Cc1ccc2oc(=O)n(CCNC(=O)Nc3ccc(C)c(F)c3)c2c1	–	–	–	–	·	·
O=[N+]([O-])c1cc(C(F)(F)F)ccc1NCCCCNS(=O)(=O)c1ccc(Cl)cc1	?	?	?	?	–	–
O=C(Nn1c(-c2ccc(Br)cc2)nc2ccccc2c1=O)c1cccnc1	–	–	·	35µM	-56	?
CCN(CC)CCOc1cccc(C(C)C)c1	?	?	?	6.3µM	–	–
Cc1ccccc1N1CCN(C2CCCN(C(=O)c3csc(C(C)C)n3)C2)CC1 (stereo not drawn)	–	–	–	–	–	–
O=C(N/N=C/c1cc(Cl)c(O)c(Cl)c1)c1cc2c(ccc3ccccc32)o1	–	·	56µM	?	-77	24µM
CCN1C(=O)[C@H]2[C@@H](c3ccc(C(F)(F)F)cc3)N[C@]3(CCCN(Cc4ccc(OC)cc4)C3=O)[C@H]2C1=O	·	·	·	·	–	–
Cc1ccc(-n2nc(C)c(/C=N/n3c(C)n[nH]c3=S)c2Cl)cc1	–	3.2µM	–	–	–	–
CN1C(=O)N(C)c2ccc(Br)c3cccc1c23	–	–	–	45µM	–	30µM
COC(=O)C1=C(C)N(CCCC(=O)O)C(=O)NC1c1ccc2c(c1)OCO2 (stereo not drawn)	–	·	·	–	-62	–
Cn1c2ccccc2c(=O)c2cc(C#CC3(O)CCCCC3)ccc21	–	·	–	–	–	–
CC1=NC(=O)C(N=Nc2ccccc2)N1c1ccccc1 (stereo not drawn)	–	8.9µM	8.9µM	11µM	–	–
Cc1ccc(/C=C2/NC(=O)N(Cc3ccc(Br)cc3)C2=O)o1	–	32µM	–	50µM	?	–
O=C(O)c1cc2cccc(S(=O)(=O)N3CCCCC3)c2cc1O	–	?	–	–	-64	–
COc1ccc(C(CC(=O)N2CCCC2)c2c(OC)cc(OC)c3c(-c4ccccc4)cc(=O)oc23)cc1 (stereo not drawn)	–	–[12.7 µM]	56µM	50µM	?	?
COC(=O)c1sc2ccccc2c1S(=O)(=O)N1CCN(c2ccc(C(C)=O)cc2)CC1	–	?	–	–	·	·
O=C(Nc1nnc(SCC(=O)N2CCOCC2)s1)c1ccccc1	–	10µM	–	?	–	?
COc1ccc(-c2nc(C)sc2C)cc1	?	?	–	32µM	–	?
COc1ccc(C(C)=O)cc1COC(=O)CNC(=O)c1ccc(F)cc1	–	–	–	–	–	–
O=C(NC(NC(=S)Nc1ccccc1C(=O)O)C(Cl)(Cl)Cl)c1cccc([N+](=O)[O-])c1 (stereo not drawn)	–	?	–	79µM	–	24µM
COc1ccc(CC(=O)NCCS(=O)(=O)N2CCN(c3ccccc3)CC2)cc1	–	44.7µM	–	–	–	–
Cc1nn(-c2ccccc2)c(C)c1/C=N\N1CCN(c2ccc(Cl)cc2)CC1	?	?	31.6µM	28.2µM	–	–
CCCSc1ncc(Cl)c(C(=O)N(Cc2cccc(Cl)c2)C2CCS(=O)(=O)C2)n1 (stereo not drawn)	–	–	–	–	·	·
COc1ccc(C(C)(NC(C)=O)c2nc(-c3cnc4ccccc4c3)cs2)cc1 (stereo not drawn)	·	·	·	·	–	–
